The supplement of paper PMC6555819

Key:
Test in all cases: PBM binding z-score (relative to random genomic background probes); higher = stronger binding; sequences stand for … in GC…GCGATTGACAGCGTAGAATGAAGG
[1] = system: FXR:RXRa (NR concentration 270 nM, RXRa partner concentration 90 nM)
Summary of the method: (§1)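 Each nuclear receptor dimer, without ligand, was incubated for 1 h on custom Agilent 4×180K protein-binding microarrays. Binding was detected with antibodies against each partner (one per run), and scanned fluorescence was regression-normalized. The binding z-scores are referenced to random human genomic background probes.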

[2] = system: LXRa:RXRa (NR concentration 270 nM, RXRa partner concentration 90 nM)
Summary of the method: as §1

[3] = system: LXRa homodimer (NR concentration 270 nM)
Summary of the method: as §1

[4] = system: LXRb:RXRa (NR concentration 270 nM, RXRa partner concentration 90 nM)
Summary of the method: as §1

[5] = system: LXRb homodimer (NR concentration 270 nM)
Summary of the method: as §1

[6] = system: PPARa:RXRa (NR concentration 270 nM, RXRa partner concentration 90 nM)
Summary of the method: as §1

[7] = system: PPARg:RXRa (NR concentration 180 nM, RXRa partner concentration 90 nM)
Summary of the method: as §1

[8] = system: PPARg:RXRa 270nM:90nM, anti-RXR (NR concentration 270 nM, RXRa partner concentration 90 nM)
Summary of the method: as §1

[9] = system: PPARg:RXRa 30nM:10nM, anti-RXR (NR concentration 30 nM, RXRa partner concentration 10 nM)
Summary of the method: as §1

[10] = system: PPARg:RXRa 90nM:30nM, anti-RXR (NR concentration 90 nM, RXRa partner concentration 30 nM)
Summary of the method: as §1

Row | Sequence | PBM binding z-score [1] | PBM binding z-score [2] | PBM binding z-score [3] | PBM binding z-score [4] | PBM binding z-score [5] | PBM binding z-score [6] | PBM binding z-score [7] | PBM binding z-score [8] | PBM binding z-score [9] | PBM binding z-score [10]
1 | GGAACGAGGGCAAGGTTGATAGCATCTGTCGACG | 0.705 | 0.414 | -0.458 | 0.32 | -0.386 | 2.82 | 4.49 | 5.17 | 3.62 | 4.91
2 | GAATATAGGTAATACAAGGTGAAAGTCCGATTGT | 1.61 | 2.61 | 0.76 | 1.01 | 0.0272 | 2.77 | 3.39 | 3 | 0.987 | 2
3 | ATCTCTAAGTAACCAAGTTCAGTGAATGCCGAAC | 0.436 | 0.569 | 0.843 | 0.518 | 0.349 | 0.397 | -0.15 | 0.228 | 0.371 | 0.352
4 | TCTTGTAGATCAAGCAGGTTAAGACAGCCTGAGT | 0.233 | 0.271 | -0.132 | 0.33 | -0.3 | 0.76 | 0.0477 | 1.3 | 2.29 | 1.76
5 | CCTCGGAGGACAATAGGAGGTCAGAGCTGCCAGA | 0.746 | 2.4 | 3.23 | 1.38 | -0.2 | 1.87 | 0.443 | 0.389 | -0.612 | -0.255
6 | TAGCCTAGGTGAGATCGGGCCAGTATACGCTATA | -0.31 | -0.533 | -0.692 | -0.901 | -0.702 | -0.453 | 0.201 | -0.291 | -0.335 | -0.319
7 | AGAATGAGGTTATACGTAGATCAGGGACGAAAGT | 2.37 | 1.79 | 0.0917 | 1.55 | -0.0358 | 3.23 | 1.83 | 2 | 0.651 | 1.6
8 | GCATATAGGTTATACAAGGTGAAAGTCCGATTGT | 2.85 | 6.15 | 1.21 | 3.08 | 0.203 | 2.94 | 2.19 | 2.63 | 0.843 | 1.98
9 | ATCTCTAGGTAAAAGCTCAGTGAATCCCGAGGAT | -0.219 | -0.28 | -0.281 | -0.514 | 0.446 | 0.485 | 1.13 | 2.55 | 1.27 | 2.35
10 | CCGACTGGGGCAAGGTTACCATGACGCACAGCCA | -0.0845 | 0.558 | 0.0292 | 0.445 | -1.06 | 1.87 | 2.78 | 3.14 | 1.24 | 2.47
11 | CCTACTGGACCAAAAAGGTCATTGATGCCGATAA | 3.74 | 4.82 | 4.22 | 4.55 | 1.28 | 4.55 | 2.13 | 3.38 | 1.31 | 2.53
12 | CCTAATGGGCCAAGGTCATTGATCAGTCAAAGCA | 3.25 | 3.17 | 1.04 | 2.93 | -0.303 | 3.86 | 2.44 | 3 | 0.651 | 2.34
13 | ATCTCTAGGTAAAAGTTCAGTGCATCCCGAGGAT | 0.914 | 1.67 | 1.72 | 0.979 | 0.86 | 4.39 | 8.17 | 7.48 | 7.56 | 8.52
14 | ACTAGCAGGACAAGTTTGGGTCACTCAAACAAAG | 0.14 | 0.146 | -0.00824 | 0.621 | -0.0447 | 1.36 | 0.27 | 0.0968 | -0.0869 | -0.0203
15 | ACTAACAGGCCAAGTTTGGGTCACTCAAACAAAG | 0.517 | 0.251 | -0.258 | 0.977 | 0.105 | 1.45 | 0.241 | 0.254 | -0.0822 | 0.083
16 | CAAACTAGGTCTCGAAAGGTCAAAGTCGAATGAC | 4.95 | 5.78 | 5.59 | 5.49 | 1.63 | 5.51 | 5.33 | 5.32 | 2.94 | 4.72
17 | ATACCAAGGTGATCGTGAGGTCGTCGATACTAAC | 1.46 | 1.08 | 0.311 | 0.992 | -0.191 | 1.75 | 0.672 | 0.691 | 0.0309 | 0.54
18 | TCATAAAGGTAAAGGTGAAAGTCGAACGATATGA | 1.63 | 1.78 | -0.143 | 1.63 | -0.307 | 3.51 | 4.7 | 5.2 | 5.07 | 5.53
19 | CCTACTGGGCCATCAGGACATTGATATCAACGTT | 0.247 | -0.3 | 0.171 | -0.621 | -0.424 | 0.703 | 1.19 | 1.26 | 0.361 | 0.825
20 | TGTTGTAGATCAATAGAGGTTAAGAAAGTGCGCT | 1.03 | 3.59 | 1.16 | 1.94 | 1.01 | 1.63 | 0.0938 | 0.944 | 0.473 | 0.795
21 | GTACCAAGGTGAAAAGGTCGTTGATGAGTAGGCG | 2.32 | 1.94 | 0.42 | 1.99 | -0.22 | 3.63 | 2.62 | 3.36 | 1.38 | 2.94
22 | TTAATGAGGTTATAAGATCAGGGAACGTTGCAAA | 1.87 | 1.75 | 0.416 | 1.58 | 0.291 | 3.04 | 1.96 | 2.7 | 1.97 | 2.32
23 | CGTCCAAGGTCGATGCTAGGTCAGTGAAAGCATT | 1.61 | 1.91 | -0.14 | 1.33 | -0.866 | 1.81 | -0.125 | 0.529 | -0.65 | -0.0604
24 | TGTCAAAGTTCAAGGGTAACGTAAGTATCCACAC | 6.24 | 6.1 | 3.43 | 3.73 | 0.957 | 5.25 | 8.36 | 7.5 | 5.26 | 7.05
